# Assay outcomes from PubChem.
# A549 viability: kills or reduces viability of A549 cells in Nrf2 counter-screen. A549 ARE-Fluc cells, CellTiter-Fluor viability, 18-24 h. Potency, µM (titrated, usually from 46 µM), without a hit: at the top dose activity change, negative = cytotoxicity, hits mostly inhibitors. actives 0.16% (n = 390,000); also: % is scaled to controls: 0 for no effect and ±100 for the full control effect
#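 A549 ARE_Fluc cells in 5% FBS OPTI-MEM were exposed to compounds in concentration-response for 18-24 h at 37 deg C. Viability was read by CellTiter-Fluor fluorescence (Ex 405/Em 525) after 30 min, before the luciferase read.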
# Nrf2 ARE act: activates Nrf2 signaling; AREc32 ARE-luciferase reporter (MCF7-derived line), luminescence, 24 h; actives 0.31% (n = 410,000); Potency, µM (highest dose often 46.1 µM), inactives show at the top dose activation, hits mostly activators; AID 624171; also: % of control where 0% means no effect; nearly all actives have a fitted effect of over 65% in size
#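 Luciferase luminescence (Steady-Glo, 30 min at room temperature) served as the read-out of ARE activation in AREc32 cells treated with compounds for 24 hr at 37 deg C.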
# GALK inh: inhibitors of human galactokinase; actives 0.007% (n = 270,000); P51570; AID 1868; Purified GALK, Kinase-Glo residual ATP luminescence; Potency, µM (titrated, usually from 57.5 µM), without a hit: top-dose activity change, negative = inhibition, usual class: inhibitors; also: % is scaled to controls: 0 for no effect and ±100 for the full control effect
#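 Kinase-Glo Plus luminescence measured ATP left after a 1 h room-temperature reaction. The reaction used 5 nM GALK, 100 uM galactose and 35 uM ATP at pH 8.0 (20 mM HEPES, 5 mM MgCl2, 60 mM NaCl, 1 mM DTT, 0.01% BSA).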
# Nrf2 inh: blocks Nrf2 signaling | A549 ARE-Fluc reporter, luciferase luminescence, 18-24 h | AID 504444 | actives 2.1% (n = 360,000) | Potency, µM (titrated, usually from 46 µM), inactives show at the top dose activity change, negative = inhibition, hits mostly inhibitors; also: % is scaled to controls: 0 for no effect and ±100 for the full control effect; nearly all actives have a fitted effect of over 60% in size
#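 Nrf2 function is reported as luminescence of an ARE-controlled luciferase in A549 cells. Compounds were tested at several concentrations, and a CellTiter-Fluor read on the same wells flagged cytotoxicity.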
# rTrxR1 inhibitor: rat TrxR1 inhibition. O89049. recombinant rTrxR1, NADPH fluorescence consumption, selenite substrate. Potency, µM (highest dose often 114 µM), inactives show at the highest dose activity change, negative = inhibition, actives largely listed as inhibitors. actives 1% (n = 390,000). AID 588453; also: % is scaled to controls: 0 for no effect and ±100 for the full control effect; nearly all actives have a fitted effect of over 65% in size
# Target sequence (O89049 whole entry, looked up): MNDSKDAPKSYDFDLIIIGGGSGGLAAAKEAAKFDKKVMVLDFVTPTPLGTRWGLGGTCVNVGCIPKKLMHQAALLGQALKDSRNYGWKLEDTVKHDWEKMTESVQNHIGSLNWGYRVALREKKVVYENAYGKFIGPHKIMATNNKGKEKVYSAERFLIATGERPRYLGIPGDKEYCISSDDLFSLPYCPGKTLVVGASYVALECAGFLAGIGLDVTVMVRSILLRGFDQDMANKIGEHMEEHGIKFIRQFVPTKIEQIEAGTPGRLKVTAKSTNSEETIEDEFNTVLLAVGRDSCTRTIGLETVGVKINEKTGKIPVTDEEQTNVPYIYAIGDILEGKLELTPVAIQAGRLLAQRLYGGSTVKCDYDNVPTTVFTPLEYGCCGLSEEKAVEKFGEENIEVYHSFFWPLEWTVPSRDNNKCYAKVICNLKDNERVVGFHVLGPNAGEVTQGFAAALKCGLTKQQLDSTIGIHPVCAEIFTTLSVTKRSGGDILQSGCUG
#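 Rat TrxR1 (90 nM in the dispensed reagent) was pre-reduced with 400 uM NADPH for 5 min at room temperature, then incubated with compound for 15 min. After 400 uM selenite was added, NADPH fluorescence (Ex 340/Em 450 nm) was followed for 8 min.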
# TrxR1 substrate: is turned over as a substrate by rat TrxR1 | O89049 | purified TrxR1 substrate turnover, NADPH consumption readout | Potency, µM (doses to about 114 µM), for inactives: at the highest dose activity change, negative = substrate turnover | actives 0.01% (n = 390,000) | AID 588456; also: % is scaled to controls: 0 for no effect and ±100 for the full control effect; nearly all actives have a fitted effect of over 50% in size
#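 Rat TrxR1, dispensed at 90 nM, was prereduced with 400 uM NADPH (final) for 5 min at ~22 deg C, then incubated with compound 15 min before 400 uM selenite. A first-read NADPH fluorescence drop versus no-compound background flagged substrates.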
# An asterisk follows results filed as active; ? = inconclusive; . = no result shown; [ ] = dose if it differs, or a comment. Most compounds without a hit are left out; they make up all but 3% or so of the library. Calls follow the shape of the dose curve; as a rule, active = well fitted curve in the direction sought with a large enough effect; inconclusive = small, poorly fitted or top-dose-only effect, or another doubt; inactive = no such curve, though single readings can be large; an effect the other way counts as inactive or inconclusive. Potency is read from the fitted curve at half-maximal effect.
SMILES,A549 viability,Nrf2 ARE act,GALK inh,Nrf2 inh,rTrxR1 inhibitor,TrxR1 substrate
O=C(N/N=C/c1ccco1)c1cc(-c2ccccc2)nc2ccccc12,0.3%,16.1%,5.8%,6.7%,22.4%,-6.5%
COc1cc(OC)cc(C(=O)Nc2ccc(-c3nc4cc(C(C)C)ccc4o3)cc2)c1,-4.2%,13.8%,.,14.6µM*,7.8%,16.5%
Cc1ccccc1OCC(=O)N/N=C/c1ccccn1,0.1%,3.3%,1.4%,-2.9%,14.8%,-3.1%
CN(C)CCCNC(=O)C1CCNCC1,3.5%,0.0%,-3.9%,9.9%,70.8µM*,-5.7%
Nc1cccc2c1C(=O)N(C(=O)/C=C/c1cccc(F)c1)C2=O,4.5%,24.9%[9.22 µM],0.5%,?,28.2µM*,2.2%
O=C(CSc1ncccc1C(=O)Oc1ccccc1Cl)Nc1ccc(C(F)(F)F)cc1Cl,-4.5%,2.9%,.,.,19.2%[57.1 µM],4.7%[57.1 µM]
O=c1oc2ccccc2c(Cl)c1CN1CCCCC1,5.1%,2.5%,-2.6%,3.7%,3.16µM*,6.5%
CCOC(=O)c1cc(-c2ccc3c(c2)OCCO3)nc2c1c(C)nn2CCC#N,-1.0%,0.3%,-4.0%,20.6µM*,59.2%,159.7%
Nc1ccccc1N1C(=O)c2cccc3cccc(c23)C1=O,-1.9%,8.91µM*,.,?,12.0%,-6.3%
Cc1cc(NS(=O)(=O)c2ccc(NC(=O)COc3ccccc3Br)cc2)no1,-3.8%,-0.6%,.,-29.8%,20.9%,0.1%
CC1(C)Cc2nc3oc4c(=S)nc[nH]c4c3cc2CO1,.,2.5%,2.6%,19.3%,11.2µM*,-7.7%
CCOC(=O)/C=C/C(=O)N1CCc2ccccc21,1.0%,19.9%,2.9%,-23.3%,?,-13.3%
CCCN1C(=O)/C(=c2\sc3nc(=O)c(Cc4ccc(C)cc4)nn3c2=O)c2ccccc21,4.9%,0.5%,2.7%,13.5%,?,-6.6%
OC(CN1CCCCC1)c1ccccc1 (stereo not given),.,.,.,.,-1.6%,1.3%
COc1ccc(C(=O)CSc2ccc(-c3ccco3)nn2)cc1,0.6%,13.5%,-2.7%,9.4%,?,-7.9%
COc1cc(C(=O)Nc2nc(-c3ccc(F)cc3)cs2)ccc1OCC(=O)N1CCOCC1,-13.1%,-2.4%,-2.6%,20.6µM*,27.7%,4.7%
CC1CC(NC(=O)c2cc3c(=O)n4ccccc4nc3n2C)CC(C)(C)C1 (stereo not given),16.3%,-0.2%,7.2%,20.6µM*,139.3%,263.2%
CCCN(CCC)S(=O)(=O)c1ccc2c(c1)CCCN2C(C)=O,8.3%,-0.2%,0.1%,-7.9%,-3.2%,-4.9%
N#CC1=C(N)Oc2c(ccc3cccnc23)C1c1cccnc1 (stereo not given),-27.8%,-1.0%,-0.1%,?,50.1µM*,20.8%
CC(=O)N1c2ccc(S(=O)(=O)N3CCC(C(=O)Nc4ccc(C)cn4)CC3)cc2CC1C (stereo not given),-9.7%,0.4%,-2.6%,14.6µM*,13.2%,5.1%
Cc1ccc2c(c1)S/C(=C\c1cccc[n+]1C)N2CCO,-18.5%,3.0%,10.3%,4.61µM*,11.5%,-4.6%
CN1CCN(CC(=O)Nc2ccccc2[N+](=O)[O-])CC1,9.2%,0.2%,-6.3%,2.1%,-13.2%,-9.1%
COc1ccc(C(C#N)N2CCC(c3ccccc3)=N2)cc1OC (stereo not given),-5.0%,?,-0.6%,11.2%,3.16µM*,3.3%[57.1 µM]
Cc1ccc(NC(=O)c2ccccc2NS(=O)(=O)c2ccc(Cl)s2)cc1,?,9.3%,-3.9%,16.4µM*,-16.3%,-12.4%
COC(CN(C)C(C(=O)NC1CCCCC1)c1ccccc1)OC (stereo not given),6.8%,-0.6%,-0.9%,8.1%,19.8%[57.1 µM],6.0%
Cc1ccc(NCCC(=O)c2cccc([N+](=O)[O-])c2)cc1,-5.3%,?,3.7%,12.3%,3.55µM*,7.8%[57.1 µM]
Cc1ccc(C)c(OCC(=O)Nc2ccncc2)c1,3.2%,2.4%,0.3%,5.17µM*,33.9%,7.7%
